Drawing on PubChem BioAssay AID449762 (Southern Research Specialized Biocontainment Screening …, 2010), this text covers inhibition for 98 molecules.

In general, inhibition refers to the change of the read-out against control, counted positive when it falls.

Structures are written as SMILES. Screen size: about 330,000 compounds; about 1,900 (0.58%) were called active. Another 4% or so got no clear call; they are omitted. These entries were drawn from the full list. Potency and affinity values are given separately. Unmarked numbers belong to inactive results. Cut-off read from the data, not from the text of the source: inconclusive = inhibition above about 70% without an active follow-up result; inactive = below that.

This test is described as follows: M. tuberculosis growth inhibition, HTS (AID 449762).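 Note: bacterial growth assessed after seven days of incubation.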 The settings on record: M. tuberculosis H37Rv growth inhibition, 7H9 media; at 25 µM; hits give high values.
`CCNC(=O)NC(=O)C(C)On1nnc2ccc(S(=O)(=O)N(CC)CC)cc21` (stereo not drawn): the inhibition is -3.62%.

For the molecule `C=CCSc1nc(N)c2c(C)c(C)sc2n1`, the inhibition is -14.5%.

As for `O=c1c2c(-c3ccccc3)csc2ncn1/N=C/c1cccc([N+](=O)[O-])c1O`, the inhibition is 0.37%.

As for `O=c1c2c(-c3ccc(Cl)cc3)csc2ncn1/N=C/c1cccc([N+](=O)[O-])c1O`, the inhibition is 3.59%.

For the molecule `CCOC(=O)N1CCN(c2c(NCC3CCCO3)c(=O)c2=O)CC1` (stereo not drawn), the inhibition was 2.94%.

On to `COC(=O)c1cccc(NC(=O)CSc2nnc(C)o2)c1`, for which the inhibition is 3.7%.

As for `Nc1ccc(CC2SC(=O)NC2=O)cc1` (stereo not drawn), the inhibition was -2.9%.

As to `CCOc1ccc(CC2S/C(=N/c3ccccn3)NC2=O)cc1` (stereo not drawn), the inhibition was -1.03%.

`CCc1c(C(=O)Nc2ccc(OC)cc2)[nH]c(C)c1C(C)=O`: the inhibition was 0.65%.

As for `O=S(=O)(Nc1ncccn1)c1ccc(Cl)cc1`, the inhibition was -3.71%.

On to `CCC(=O)Nc1nc2nc(-c3ccccc3)cc(=O)n2[nH]1`, for which the inhibition is -4.67%.

Regarding `CCCC(=O)Nc1nc2nc(-c3ccccc3)cc(=O)n2[nH]1`, the inhibition was -6.79%.

With `Clc1cccc(Cl)c1COc1ccncc1`, the inhibition is -7.66%.

With `O=C(CNC(=O)c1ccccc1Cl)OC1CCOC1=O` (stereo not drawn), the inhibition is 0.14%.

Turning to `O=C(Nc1ccc2nsnc2c1)C1CC1`, the inhibition is 0.63%.

For `S=C(Nc1ccc2nsnc2c1)NC1CCCCC1`, the inhibition is -5.66%.

On to `CC(=O)c1cccc(NC(=S)NC2CCCCC2)c1`, for which the inhibition was 0.31%.

Regarding `CC(=O)c1cccc(NC(=S)NC2CC2)c1`, the inhibition is -5.17%.

As for `CCc1c(C)sc(NC(=O)c2cc(-c3cc(OC)ccc3OC)on2)c1C#N`, the inhibition is 9.02%.

For `CCCCCCCCNC(CO)(CO)CO`, the inhibition is -13.8%.

Take `O=C(C1=C[C@H](c2ccc(Br)cc2)C[C@H](OCCCCO)O1)N1CCOCC1`: the inhibition is 8.9%.

Take `CCn1cc(CNC(=O)C2CCC(=O)N(C3CCCCCC3)C2)cn1` (stereo not drawn): the inhibition was -6.38%.

For `COC(=O)C1=NNC(C(=O)c2ccco2)C1c1ccccc1` (stereo not drawn), the inhibition is 4.3%.

`CCOC(=O)c1ccccc1NC(=O)COC(=O)C1CCCC1`: the inhibition was 27.5%.

Regarding `CC[C@@H](C)[C@H](CN[C@H](CNC)[C@@H](C)O)NCCc1ccc(OC)cc1`, the inhibition was 0.9%.

Regarding `CC[C@H](C)[C@@H](CNC)NC[C@@H](Cc1ccc(O)cc1)NCC(C)(C)C`, the inhibition was -12.2%.

For `CCCCN(CC)C(=O)CSc1nc2ccccc2c(=O)n1CC1COc2ccccc2O1` (stereo not drawn), the inhibition was 15%.

On to `O=C(NCc1cccc(Cl)c1)c1cc(=O)[nH]c2ccccc12`, for which the inhibition was -6.18%.

Consider `CCOC(=O)CN(C#N)c1nc(C)cc(C)n1`, for which the inhibition was -0.56%.

For the molecule `COC(=O)CN(C#N)c1nc(OC)nc(N(C)C)n1`, the inhibition was 9.53%.

As for `O=C(COC(=O)c1ccccc1)Nc1cc(S(=O)(=O)N2CCCCCC2)ccc1Cl`, the inhibition is -13%.

Regarding `CCN1C(=O)[C@@H]2[C@@H](c3ccc(-c4ccc(C(C)=O)cc4)c(OC)c3)N3CCC[C@@]3(C(=O)OC)[C@@H]2C1=O`, the inhibition was 18.4%.

As for `CC(=O)C[C@H](O)CC(=O)[C@H]1OC(=O)CCCCCCc2ccccc21`, the inhibition was 4.94%.

In the case of `CC1(C)CC(=O)C2=C(C1)Nc1ccccc1[S@]2=O`, the inhibition was 1.12%.

For the molecule `COc1ccc(C2=NCCc3cc(OC)c(OC)cc32)cc1OC`, the inhibition was 4.26%.

Regarding `COc1ccc(CC2(CO)CCN(C/C=C/c3ccccc3OC)CC2)cc1`, the inhibition was 50.6%.

As to `OCC1(Cc2ccccc2Cl)CCN(C/C=C/c2ccccc2)CC1`, the inhibition was 2.72%.

Regarding `Cc1ccc(-n2nc(CC#N)c(C#N)c2N)cc1Cl`, the inhibition is -3.34%.

On to `Cc1ccc2[nH]c(O)c(N=O)c2c1`, for which the inhibition is -3.5%.

In the case of `O=Nc1c(O)[nH]c2ccc(F)cc12`, the inhibition was -7.36%.

Turning to `O=C(CSc1cccc[n+]1[O-])Nc1cccc(Oc2ccccc2)c1`, the inhibition was 2.29%.

With `O=C(C1CC(=O)N(c2ccc3c(c2)OCCO3)C1)N1CCN(Cc2ccccc2F)CC1` (stereo not drawn), the inhibition was -2.42%.

As to `COc1cccc2sc3ccc(C#CC4(O)CCCCC4)cc3c(=O)c12`, the inhibition is 47.6%.

Consider `COc1cccc2sc3ccc(C#Cc4ccc(N)cc4)cc3c(=O)c12`, for which the inhibition is 39.9%.

In the case of `COc1ccc(S(=O)(=O)Cc2ccc(C(=O)N3CCN(C4CCCCC4)CC3)o2)cc1`, the inhibition is -3.99%.

With `COc1ccc(NC(=O)c2ccc(CNc3c(NC4CCCCC4)c(=O)c3=O)cc2)c(OC)c1`, the inhibition was -5.88%.

Take `CCOc1ccccc1NC(=O)c1ccccc1N(C)S(C)(=O)=O`: the inhibition is -4.2%.

For the molecule `COc1ccc(C2C(C#N)=C(N)N(Nc3ccccc3)C3=C2C(=O)CC(C)(C)C3)cc1C` (stereo not drawn), the inhibition is -5.96%.

Turning to `COc1ccc(C2C(C#N)=C(N)N(N(C)C)C3=C2C(=O)CC(C)(C)C3)cc1OC` (stereo not drawn), the inhibition was 7.78%.

For `CSc1ccccc1OCc1cc(C(=O)NC(C)CCn2cccn2)no1` (stereo not drawn), the inhibition was -15.6%.

Turning to `Cc1cc(C)n(C(=O)c2ccc([N+](=O)[O-])cc2N)n1`, the inhibition is -4%.

As for `Cc1cc(C)n(C(=O)c2ccc([N+](=O)[O-])cc2Cl)n1`, the inhibition is 5.54%.

Consider `Cc1nc([N+](=O)[O-])cn1CC(=O)c1ccc(Br)cc1`, for which the inhibition was 4.4%.

In the case of `CC(C)C(=O)c1cn(CC(=O)NCc2ccc3c(c2)OCO3)c2ccccc12`, the inhibition was -5.3%.

As to `CS(=O)(=O)n1nc(-c2cccnc2)nc1NCc1ccccc1`, the inhibition was 0.47%.

Turning to `CC(=O)n1nc(-c2ccccc2)nc1NCc1ccc(N(C)C)cc1`, the inhibition is 0.39%.

As for `CCN(CC)CC(=O)NCC1(c2ccccc2)CCCC1`, the inhibition is -3.12%.

As for `O=C(O)C1C2C=CC(C2)C1C(=O)Nc1ccc(C(=O)N2CCCCC2)cc1` (stereo not drawn), the inhibition is 1.87%.

Take `CCOC(=O)C(=O)N=Nc1c(O)n(C)c2ccccc12`: the inhibition is 1.87%.

`Cc1cc(C)n2[nH]c(=O)c(N=Nc3ccccc3)c2n1`: the inhibition is 4.19%.

For `COc1cccc(N=Nc2c(=O)[nH]n3c(C)cc(C)nc23)c1`, the inhibition was 0.98%.

As for `Cc1c(C(=O)N2CCN(C(=O)c3ccccc3)CC2)oc2ccc(F)cc12`, the inhibition was -0.86%.

Turning to `COc1ccc(/C=C/C(=O)c2oc3ccc(F)cc3c2C)cc1`, the inhibition is 10.9%.

As to `CC(=O)c1ccc(OCC(=O)Nc2cccc(S(=O)(=O)N3CCCC3)c2)cc1`, the inhibition was -6.55%.

Turning to `COc1cc(NC(=O)c2cccs2)c(C(=O)OCC(=O)NCc2ccccc2)cc1OC`, the inhibition was -0.2%.

`O=C(COC(=O)c1cccs1)NCc1ccco1`: the inhibition is -0.65%.

As for `COc1ccc(COC(=O)c2ccc3c(=O)n4c(nc3c2)CCC4)cc1F`, the inhibition is 3.8%.

For `COc1cccc(CN(C)C(=O)c2ccc3c(=O)n4c(nc3c2)CCC4)c1OC`, the inhibition is 1.09%.

Take `C[C@H](NC(=O)C1CCN(S(=O)(=O)c2ccccc2)CC1)C(=O)NCc1ccc(Cl)cc1Cl`: the inhibition is -1.33%.

For `O/C(=C\Sc1nnc(Cc2ccccc2)o1)c1ccc(Br)cc1`, the inhibition was 8.01%.

On to `O/C(=C\Sc1nnc(Cc2ccccc2)o1)c1ccc(F)cc1`, for which the inhibition was 7.63%.

Regarding `CCC(C)(C)NC(=O)C(c1ccncc1)N(C(=O)c1sc(C)nc1C)c1ccc(C)cc1` (stereo not drawn), the inhibition was 3.84%.

`COc1cc(/C=N\NC(=O)c2ccc(Cl)cc2)ccc1Oc1ccc([N+](=O)[O-])cn1`: the inhibition is -6.52%.

Regarding `Cc1nc2ccccc2n1CCc1ccccc1`, the inhibition was -2.95%.

Turning to `Cc1cccc(-n2c(N)c(-c3nc4ccccc4n3C)c3nc4ccccc4nc32)c1`, the inhibition was 1.57%.

Turning to `CNC(=O)CS(=O)(=O)CC(=O)Nc1cc(OC(C)C)c(Cl)cc1Cl`, the inhibition was -5.55%.

On to `O=C(OC(C(=O)Nc1ccc(Cl)c(C(F)(F)F)c1)c1ccccc1)C1=COCCO1` (stereo not drawn), for which the inhibition is 45.5%.

As for `O=C(Cc1ccccc1)Nc1nccs1`, the inhibition was -6.19%.

`COC(=O)CCC(=O)Nc1nccs1`: the inhibition is 5.49%.

Turning to `CCn1c(SCC(=O)Nc2nc(C)c(C)s2)nnc1-c1cccnc1`, the inhibition is -1.86%.

`CC1=NC(C(F)(F)F)(C(F)(F)F)C(C#N)=C(C)N1`: the inhibition was -4.27%.

As to `C=CCn1cccc(C(=O)Nc2ccc(SC)cc2)c1=O`, the inhibition is -0.65%.

In the case of `O=C(c1cccc(Cl)c1)c1nn(-c2ccccc2)c(=O)cc1C(F)(F)F`, the inhibition was -1.58%.

With `O=C(c1ccccc1)c1nn(-c2ccccc2)c(=O)cc1C(F)(F)F`, the inhibition is 13.9%.

On to `CCCCNC(=O)c1c(C)cc(=O)oc1C`, for which the inhibition is -6.73%.

With `Clc1cccc(Cl)c1C1Nc2cccc3cccc(c23)N1`, the inhibition was 14.4%.

As to `Oc1ccccc1C1Nc2cccc3cccc(c23)N1`, the inhibition is 6.02%.

In the case of `O=C(CSc1nnnn1-c1ccc(F)cc1F)Nc1ccccc1F`, the inhibition was -0.25%.

Consider `CC(=O)NC1=NN(C(C)=O)C(c2ccc(F)cc2)S1` (stereo not drawn), for which the inhibition was -2.18%.

On to `Cc1cc(=O)oc(C)c1C(=O)NCc1cccnc1`, for which the inhibition is -7.02%.

For the molecule `Cc1onc(-c2ccccc2)c1C(=O)NCc1cccnc1`, the inhibition was -1.76%.

With `COc1ccc(-c2cc(C(=O)N/N=C(\C)c3cccnc3)c3cc(C)ccc3n2)cc1OC`, the inhibition is -3%.

As for `CCc1nnc(NC(=O)c2ccc(S(=O)(=O)N3CCCC3)cc2)s1`, the inhibition is -0.36%.

For `CN(C(=O)CSc1cccc[n+]1[O-])c1ccccc1`, the inhibition is -7.05%.

In the case of `[O-][n+]1ccccc1SCc1ccccc1`, the inhibition is -3.14%.

For `O=C(O)CSc1cccc[n+]1[O-]`, the inhibition was -0.1%.

Take `O=C(CSc1cccc[n+]1[O-])N1CCCCCC1`: the inhibition was -7.02%.

As for `CN(C(=O)CS(=O)(=O)c1cn(CC(=O)N2CCCCC2)c2ccccc12)c1ccccc1`, the inhibition was -2.32%.
